This is an account of results in PubChem BioAssay (EPA / NIEHS).

Calls of active or inactive are those of the source. The calls were made as follows: active = hit-call score of the fitted dose curve at least 0.9, where 1 is the maximum; inactive = score below 0.9.

Read-out in assay [1]: Human Leukocyte Antigen - DR isotype (HLADR), HLA-DRA (gene 3122)
Put plainly: BSK_CASM3C_HLADR: BioMAP Diversity Plus: CASM3C Assay for Human Leukocyte Antigen - DR isotype (HLADR) Biomarker Activity (AID 2283043).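 Also: cell-surface HLA-DR protein level quantified by ELISA.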 The note with it: primary human coronary artery smooth muscle cells; actives raise or lower the signal.

Read-out in assay [2]: Monocyte Chemoattractant Protein-1 (MCP1), CCL2 (gene 6347)
Nature of the assay: BSK_CASM3C_MCP1: BioMAP Diversity Plus: CASM3C Assay for Monocyte Chemoattractant Protein-1 (MCP1) Biomarker Activity (AID 2283046). The note with it: primary human coronary artery smooth muscle cells; actives raise or lower the signal.

The nature of assay [3]: BSK_CASM3C_Proliferation: Cell Proliferation Assessment in the BioMAP Diversity Plus: CASM3C Assay (AID 2283047).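 Also: sulforhodamine B total protein stain as relative cell number at 560 nm; sub-confluent cells exposed 48 h before staining; fitted both ways against DMSO so gain or loss of cell number.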 The note with it: primary human coronary artery smooth muscle cells.
Read-out in assay [4]: Tissue Factor, F3 (gene 2152)
Nature of the assay: BSK_CASM3C_TissueFactor: BioMAP Diversity Plus: CASM3C Assay for Tissue Factor Biomarker Activity (AID 2283052).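 Also: cell surface tissue factor protein level read by ELISA.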 The note with it: primary human coronary artery smooth muscle cells; actives raise or lower the signal.

Read-out in assay [5]: Interferon-gamma inducible Protein 10 (IP10), CXCL10 (gene 3627)
Nature of the assay: BSK_hDFCGF_IP10: BioMAP Diversity Plus: hDFCGF Assay for Interferon-gamma inducible Protein 10 (IP10) Biomarker Activity (AID 2283053). Particulars: primary human foreskin fibroblasts; actives raise or lower the signal. A digest of the protocol: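 ELISA read-out of IP-10 (CXCL10) from primary human skin fibroblasts, 24 h after compound addition. Gain or loss of signal versus DMSO baseline, bidirectional curve fitting.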

Read-out in assay [6]: Epidermal growth factor receptor (EGFR), EGFR (gene 1956)
Nature of the assay: BSK_hDFCGF_EGFR: BioMAP Diversity Plus: hDFCGF Assay for Epidermal growth factor receptor (EGFR) Biomarker Activity (AID 2283057). Particulars: primary human foreskin fibroblasts; actives raise or lower the signal. A digest of the protocol:
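ELISA readout of EGFR on human dermal fibroblasts (primary foreskin cells), 24 h post-dosing; bidirectional curve fit vs DMSO baseline, gain or loss of signal scored.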

Read-out in assay [7]: Interleukin-8 (IL8), CXCL8 (gene 3576)
Put plainly: BSK_hDFCGF_IL8: BioMAP Diversity Plus: hDFCGF Assay for Interleukin-8 (IL8) Biomarker Activity (AID 2283058). Particulars: primary human foreskin fibroblasts; actives raise or lower the signal. The essentials: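 IL-8 levels read by ELISA at 24 hours after dosing human skin fibroblast cultures. Parallel SRB staining assessed overt cytotoxicity, and gain or loss of signal was fitted against DMSO control.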

A short description of assay [8]: BSK_hDFCGF_Proliferation: Cell Proliferation Assessment in the BioMAP Diversity Plus: hDFCGF Assay (AID 2283059).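 Also: curves fitted for both rise and fall of signal versus DMSO baseline.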 Particulars: primary human foreskin fibroblasts. A digest of the protocol:
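Total protein read at 560 nm after 0.1% SRB staining of TCA-fixed human skin fibroblasts, […]. Activity is fitted in both directions relative to DMSO as baseline.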

A short description of assay [9]: BSK_hDFCGF_SRB: Viability Assessment in the BioMAP Diversity Plus: hDFCGF Assay (AID 2283061).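 Also: cells exposed to compound for 24 h before the read.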 The note with it: primary human foreskin fibroblasts. A digest of the protocol: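 Viability was read as total protein: after 10% TCA fixation, wells were stained with 0.1% sulforhodamine B and read at 560 nm. Primary human foreskin fibroblasts were dosed for 24 h, with bidirectional fitting versus DMSO.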

Read-out in assay [10]: TIMP metallopeptidase inhibitor 1 (TIMP1), TIMP1 (gene 7076)
Nature of the assay: BSK_hDFCGF_TIMP1: BioMAP Diversity Plus: hDFCGF Assay for TIMP metallopeptidase inhibitor 1 (TIMP1) Biomarker Activity (AID 2283062). The note with it: primary human foreskin fibroblasts; actives raise or lower the signal. A digest of the protocol:
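TIMP-1 measured by ELISA 24 h after chemical dosing of primary human skin fibroblasts, with gain or loss fitted relative to DMSO. Parallel SRB staining (560 nm) monitored overt cytotoxicity.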

Read-out in assay [11]: Monokine induced gamma interferon (MIG), CXCL9 (gene 4283)
Nature of the assay: BSK_hDFCGF_MIG: BioMAP Diversity Plus: hDFCGF Assay for Monokine induced gamma interferon (MIG) Biomarker Activity (AID 2283063). The note with it: primary human foreskin fibroblasts; actives raise or lower the signal. The essentials: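 Human primary foreskin fibroblasts in the hDFCGF system, exposed to test chemical for 24 h; MIG measured by ELISA. Bidirectional curve fitting against DMSO negative control as activity baseline.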

Read-out in assay [12]: Matrix Metallopeptidase 1 (MMP1), MMP1 (gene 4312)
Nature of the assay: BSK_hDFCGF_MMP1: BioMAP Diversity Plus: hDFCGF Assay for Matrix Metallopeptidase 1 (MMP1) Biomarker Activity (AID 2283064). Particulars: primary human foreskin fibroblasts; actives raise or lower the signal. The essentials:
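MMP1 levels quantified by ELISA 24 h after dosing human dermal fibroblast cultures, with parallel SRB total-protein staining for overt cytotoxicity. Data fitted in both directions against DMSO baseline.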

Read-out in assay [13]: Vascular cell adhesion molecule 1 (VCAM1), VCAM1 (gene 7412)
Put plainly: BSK_hDFCGF_VCAM1: BioMAP Diversity Plus: hDFCGF Assay for Vascular cell adhesion molecule 1 (VCAM1) Biomarker Activity (AID 2283065).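 As to AC50: VCAM-1 protein level quantified by ELISA after 24 h chemical exposure.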 Particulars: primary human foreskin fibroblasts; actives raise or lower the signal. The essentials: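 ELISA readout of VCAM-1 on human dermal fibroblast primary cultures, 24 h after chemical exposure. Gain or loss of signal fitted in both directions against DMSO baseline.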

Read-out in assay [14]: Plasminogen activator inhibitor-1 (PAI1), SERPINE1 (gene 5054)
Nature of the assay: BSK_hDFCGF_PAI1: BioMAP Diversity Plus: hDFCGF Assay for Plasminogen activator inhibitor-1 (PAI1) Biomarker Activity (AID 2283066). Particulars: primary human foreskin fibroblasts; actives raise or lower the signal. The essentials:
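ELISA readout of PAI-1 from primary human skin fibroblast cultures, 24 h after compound addition. Gain or loss of signal was fitted bidirectionally against DMSO baseline.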

Read-out in assay [15]: Interferon-gamma inducible Protein 10 (IP10), CXCL10 (gene 3627)
Put plainly: BSK_KF3CT_IP10: BioMAP Diversity Plus: KF3CT Assay for Interferon-gamma inducible Protein 10 (IP10) Biomarker Activity (AID 2283068). Particulars: primary human keratinocytes with fibroblasts; actives raise or lower the signal. A digest of the protocol: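 Human keratinocyte plus foreskin fibroblast primary co-culture exposed to test chemical for 24 h; IP-10 measured by ELISA. Concentration-response fitted bidirectionally against DMSO control as baseline.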

Read-out in assay [16]: Transforming growth factor beta 1 (TGFb1), TGFB1 (gene 7040)
Nature of the assay: BSK_KF3CT_TGFb1: BioMAP Diversity Plus: KF3CT Assay for Transforming growth factor beta 1 (TGFb1) Biomarker Activity (AID 2283072). The note with it: primary human keratinocytes with fibroblasts; actives raise or lower the signal. The essentials: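 Read-out: ELISA for TGF-b1 in keratinocyte/foreskin fibroblast human skin co-culture, 24 h after dosing; bidirectional curve fit vs DMSO baseline; gain or loss of signal scored.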

Read-out in assay [17]: urokinase plasminogen activator (uPA), PLAU (gene 5328)
Nature of the assay: BSK_KF3CT_uPA: BioMAP Diversity Plus: KF3CT Assay for urokinase plasminogen activator (uPA) Biomarker Activity (AID 2283075). The note with it: primary human keratinocytes with fibroblasts; actives raise or lower the signal. A digest of the protocol: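 ELISA read-out of uPA 24 h after dosing human skin keratinocytes co-cultured with foreskin fibroblasts. Signal change fitted both ways relative to DMSO; sulforhodamine B on parallel cultures marks overt cytotoxicity.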

Read-out in another assay: CD40, CD40 (gene 958)
Put plainly: BSK_LPS_CD40: BioMAP Diversity Plus: LPS Assay for CD40 Biomarker Activity (AID 2283076). Particulars: primary human HUVEC with PBMC; actives raise or lower the signal. A digest of the protocol:
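In the LPS system of human endothelial cells with peripheral blood mononuclear cells, CD40 levels were read by ELISA 24 h post-treatment. Signal changes in either direction were fitted against the DMSO baseline, with parallel SRB protein staining.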

Assay [18] in a line: BSK_LPS_SRB: Viability Assessment in the BioMAP Diversity Plus: LPS Assay (AID 2283079).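 Also: total protein by sulforhodamine B absorbance as a cytotoxicity measure; measured one day after compound addition.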 Particulars: primary human HUVEC with PBMC. A digest of the protocol: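 SRB viability endpoint: cells fixed with 10% TCA, stained with 0.1% SRB, read at 560 nm, 24 h post-dose. HUVEC/PBMC co-culture; signal change in either direction scored relative to DMSO.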
Read-out in assay [19]: Macrophage colony-stimulating factor (MCSF), CSF1 (gene 1435)
Nature of the assay: BSK_LPS_MCSF: BioMAP Diversity Plus: LPS Assay for Macrophage colony-stimulating factor (MCSF) Biomarker Activity (AID 2283083). Particulars: primary human HUVEC with PBMC; actives raise or lower the signal. The essentials: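 Bidirectional fitting against DMSO was applied to M-CSF levels read by ELISA at 24 h post-dose. The system pairs human umbilical vein endothelium with peripheral blood mononuclear cells; parallel SRB staining tracked cytotoxicity.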

Consider `CCCOC(=O)c1ccccc1C(=O)OCCC`, for which the outcome in assay [1], in [2], in assay [3], in assay [4], in assay [5] and in assay [6] was inactive. Besides, the result in [7], in assay [8], in assay [9], in assay [10], in assay [11] and in [12] was inactive. Further, the outcome in assay [13] was “inactive”; in assay [14], “inactive”; in [15] it was “inactive”; in [16], “inactive”; in assay [17], “inactive”; with CD40, CD40 (gene 958) it was “inactive”. Besides, the result in assay [18] was inactive. Further, the AC50 (usually the midpoint of the concentration-response curve, whichever way the signal moves) in assay [19] was 7.39 µM (active).
In the case of `CCC(C)c1cc([N+](=O)[O-])cc([N+](=O)[O-])c1OC(=O)C=C(C)C` (stereo not given), the AC50 was 5.31 µM (active) in assay [1]; 36.2 µM (active) in assay [3]; 7.73 µM (active) in [4]; 7.21 µM (active) in assay [5]; 5.09 µM (active) in assay [8]; 11.5 µM (active) in assay [9]. The half-maximal activity concentration (AC50) is 12 µM (active) in [10]; 9.88 µM (active) in assay [11]; 12.3 µM (active) in assay [12]; 5.91 µM (active) in assay [13]; 3.95 µM (active) in assay [14]; 13.9 µM (active) in [15]. The AC50 in assay [16] is 12.4 µM (active); in assay [17] it was 30.3 µM (active); with CD40, CD40 (gene 958) it was 7.46 µM (active); in assay [18], 13.3 µM (active); in assay [19] it was 13 µM (active). Further, the outcome in [2], in [6] and in assay [7] was inactive.
For `O=P1(NCCCl)OCCCN1CCCl` (stereo not given), the result in [1], in assay [2], in [3], in [4], in assay [5] and in assay [6] was inactive. The outcome in assay [7], in [8], in assay [9], in assay [10], in [11] and in assay [12] was inactive. Moreover, the outcome in assay [13] is “inactive”; in assay [14] it was “inactive”; in assay [15], “inactive”; in assay [16], “inactive”; in assay [17], “inactive”; with CD40, CD40 (gene 958), “inactive”. Besides, the result in [18] and in assay [19] was inactive.
